Shown are actives, neighbours in structure and some others; about 5.4% of the full set was active somewhere.
aDG glyco act = increases alpha dystroglycan glycosylation | Pro5-aDG cells, alpha-DG glycosylation AlphaScreen (IIH6); 0% Pro5, 100% B10-LARGE cell signal | activation, % at 10 µM | 360,000 compounds, 0.22% hits | AID 624168;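 active = activation of at least 8% versus controls, or a plate z-score of at least 8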;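 note: Pro5 are CHO cells carrying HIG-tagged alpha-DG that lacks glycosylation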
APOBEC3G inh = blocks human APOBEC3G single-stranded DNA deamination; recombinant A3G, ssDNA deamination FAM/TAMRA fluorescence; inhibition, % at 20 µM; 330,000 compounds, 0.28% hits; AID 493012;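 active = inhibition of at least 40% at 20 µM, with no more than 30% in the related APOBEC3A deaminase screen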
PHOSPHO1 inh = PHOSPHO1 (human) inhibition. AID 1565. 290,000 compounds, 1.1% hits. inhibition, % at 13.3 µM. recombinant PHOSPHO1, absorbance phosphatase assay; in the data active = inhibition above about 60%
Target sequence (Q8TCT1 whole entry, looked up): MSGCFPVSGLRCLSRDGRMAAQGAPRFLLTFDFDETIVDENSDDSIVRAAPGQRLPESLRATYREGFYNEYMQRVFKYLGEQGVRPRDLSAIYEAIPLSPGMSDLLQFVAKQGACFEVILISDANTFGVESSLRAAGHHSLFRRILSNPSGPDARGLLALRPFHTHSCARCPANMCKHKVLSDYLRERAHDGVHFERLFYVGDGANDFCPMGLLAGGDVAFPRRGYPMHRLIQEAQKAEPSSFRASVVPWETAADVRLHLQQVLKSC
rCAG RNA binder = molecules binding r(CAG) RNA repeats; r(CAG) RNA repeat, TO-PRO-1 dye displacement fluorescence; 370,000 compounds, 1.3% hits; AID 651821; inhibition, % at 3 µM;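 active = inhibition above the plate cutoff, the mean of all test compounds on that plate plus 3 SD, cut at about 35% in these data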;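 note: higher means more dye released from RNA so lower well fluorescence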
A3A deaminase = human APOBEC3A DNA deaminase inhibition. P31941. recombinant A3A, FAM/TAMRA ssDNA deamination fluorescence. inhibition, % at 20 µM. 330,000 compounds, 0.41% hits. AID 493011;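 active = at least 40% inhibition at 20 µM here, with at most 30% in a related deaminase screen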
ALR inh = blocks human ALR sulfhydryl oxidase activity | P55789 | purified ALR, DTT oxidation, H2O2 HRP-luminol luminescence | inhibition, % (no concentration beside the values) | 290,000 compounds, 3.8% hits;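 active = mean replicate inhibition above about 79%, with every replicate also reaching it, limit read from the data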
Target sequence (P55789 whole entry, looked up): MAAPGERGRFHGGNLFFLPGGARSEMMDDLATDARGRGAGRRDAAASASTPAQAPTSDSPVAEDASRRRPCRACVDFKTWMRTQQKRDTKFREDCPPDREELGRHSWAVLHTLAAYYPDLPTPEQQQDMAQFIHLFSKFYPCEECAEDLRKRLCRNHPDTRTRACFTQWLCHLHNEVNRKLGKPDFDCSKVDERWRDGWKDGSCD
Numbers stand for hits; n = inactive; x = no result given.

SMILES	aDG glyco act	APOBEC3G inh	PHOSPHO1 inh	rCAG RNA binder	A3A deaminase	ALR inh
Cc1cccc(C(=O)Nc2scc(CC(C)C)c2C(=O)O)c1	n	n	n	n	n	96
COc1cc2c(cc1OC)CSC1C(=O)N(C)C(SC2)C(=O)N1C	x	x	x	n	x	x
Cc1ccc2nc3n(c(=O)c2c1)-c1ccccc1C(=O)NC3CC(C)C (centres undefined)	x	x	x	n	x	x
CN(C)c1ccc(C(c2ccc(N(C)C)cc2)C(O)c2ccccc2)cc1 (centres undefined)	n	x	x	n	x	x
O=S1(=O)CC2c3ccccc3CN2CN1C1CCCC1 (centres undefined)	x	x	x	n	x	x
Clc1nssc1=Nc1ccc(Br)cc1	n	x	80	n	x	x
CC(C)NC(=O)N[C@@H]1C[C@@H]2O[C@@H](CO)CC[C@@H]2O[C@@H]1CCc1ccc(-c2ccccc2F)cc1	x	x	x	n	x	x
O=C(Nc1cccc(Oc2ccccc2)c1)c1ccc(-n2cncn2)c2ccoc12	n	x	x	n	x	x
CCN(CCNC(=O)C1CCCN(S(=O)(=O)CC)C1)c1ccccc1 (centres undefined)	n	n	n	n	n	99
CCCCn1nnnc1C1c2ccccc2OCC(=O)N1Cc1ccc2c(c1)OCO2 (centres undefined)	x	x	x	n	x	x
Cc1ccc(C)c(S(=O)(=O)N/N=C/c2ccc(N(C)C)cc2)c1	n	n	n	n	n	98.9
O=C(NCc1ccco1)c1cc2sccc2n1Cc1ccccc1	n	n	n	n	n	93
O=C1NC(=O)C(=Cc2ccccc2)N1	n	x	x	n	x	x
CCOc1ccc(N=c2oc3cc(O)ccc3cc2C(=O)NCC2CCCO2)cc1 (centres undefined)	n	n	n	n	n	n
Cc1sc2nc(CSCC(=O)Nc3ccc(OC(F)F)cc3)[nH]c(=O)c2c1C	n	n	n	n	n	97.2
O=C(C1CC1)N1CCc2cc(Br)c(S(=O)(=O)NCCCN3CCCCC3)cc21	x	x	x	n	x	x
Cc1ccnc(NC(c2ccccc2O)c2oc(CO)cc(=O)c2O)c1 (centres undefined)	n	n	n	n	n	98
CC(C)c1cc(C(C)C)c(S(=O)(=O)N2CCCC(C(=O)NCc3cccs3)C2)c(C(C)C)c1 (centres undefined)	x	x	x	n	x	x
CCS(=O)(=O)N(C)C[C@@H]1OCc2ccccc2-c2c(n(C)c3ccccc23)C(=O)N([C@H](C)CO)C[C@@H]1C	x	x	x	n	x	x
Cc1nnc(SCC(=O)Nc2nc(C(C)(C)C)cs2)s1	n	n	n	n	n	x
Cc1ccc(-c2nc3cc(N)ccc3o2)cc1	n	n	n	n	n	n
CCOc1cc(/C=C2/N=C(C)C(C(=O)OC)=C2O)ccc1O	n	n	n	n	n	99
CCn1c(C)nc2cc(N)ccc21	n	n	n	n	n	98
O=C(c1cc2cc(F)ccc2[nH]1)N1CCCC(Nc2ccc(F)cc2)C1 (centres undefined)	n	n	n	n	n	n
O=C(Nc1nnc(-c2ccco2)o1)c1ccc(Cl)s1	n	n	n	n	n	96.4
SMILES	aDG glyco act	APOBEC3G inh	PHOSPHO1 inh	rCAG RNA binder	A3A deaminase	ALR inh
CCOc1cc(-c2cc(-c3ccc(C)o3)nc(N)c2C#N)ccc1O	n	n	n	n	n	80
NC(=O)c1ncn([C@@H]2O[C@H](C(=O)N3CCN(Cc4ccccn4)CC3)[C@@H](O)[C@H]2O)n1	x	x	x	n	x	x
Cc1cc(N/N=C/c2ccc(O)cc2O)nc(N2CCOCC2)n1	n	n	n	n	n	97
COc1cc(C2C3=C(CCCC3=O)Nc3[nH]n(-c4ccccc4)c(=O)c32)cc(OC)c1OC (centres undefined)	n	n	n	n	n	n
COc1ccc2c(c1)c1ncn(CCCN3CCOCC3)c(=O)c1n2C	n	n	n	n	n	n
COc1ccc(NC(=O)c2cccnc2)cc1	n	n	n	n	n	n
CCC1(C(=O)O)NC(c2cc(OC)ccc2O)C2C(=O)N(Cc3ccccc3)C(=O)C21 (centres undefined)	n	n	n	n	n	86.6
CCSc1nc2sc3c(c2c(=O)[nH]1)CCCC3	n	n	n	n	n	n
O=C(NCCN1CCOCC1)c1ccccc1N1C(=O)[C@@H]2Cc3c([nH]c4ccccc34)C(c3ccccc3)N2C1=O (some centres undefined)	n	n	n	n	n	99
O=C(C=Cc1ccc(OCc2ccccc2)cc1)c1c(F)cccc1F	x	x	x	n	x	x
Cn1cccc1CC(=O)NN=Cc1cccc(F)c1	x	x	x	n	x	x
O=[N+]([O-])c1ccc(O)c(/C=N/n2c(-c3ccccc3)n[nH]c2=S)c1	n	n	n	n	n	92.8
Cc1csc(Nc2cccc3ccccc23)n1	n	n	n	n	n	n
Cc1sc2nc(N)sc2c1C	n	n	90	n	n	n
C[C@@H]1CN([C@H](C)CO)C(=O)c2c(c3ccccc3n2C)-c2ccccc2CO[C@H]1CN(C)Cc1ccccc1	n	x	x	n	x	x
COc1ccc(-c2nc(CS(=O)CC(=O)NC3CCCC3)c(C)o2)cc1OC (centres undefined)	n	n	n	n	n	99
CCN(CC)S(=O)(=O)c1ccc(NC(=S)Nc2ccccc2)cc1	n	n	x	n	n	n
Nn1c(=O)c2ccccc2n2c(SCc3ccc(C(F)(F)F)cc3)nnc12	n	n	90.4	n	n	x
Cc1[nH]c2ccccc2c1C(c1ccccn1)N1CCC(C(N)=O)CC1 (centres undefined)	n	n	n	n	n	98
CN(C)c1ccc(/C=N/n2c(-c3ccccc3Br)n[nH]c2=S)cc1	n	n	n	n	n	96
O=S(=O)(Nc1ccc(C(O)(C(F)(F)F)C(F)(F)F)cc1)c1cccc2cccnc12	n	x	x	n	x	x
CC1=Nc2ccccc2/C1=C/c1sc(=S)n(-c2cccc(C(=O)O)c2)c1O	n	x	n	72	x	x
CCOC(=O)C1=NNC2C(=O)N(C3CCCCC3)C(=O)C12 (centres undefined)	n	n	n	n	n	n
COC(=O)C1=C(C)N(Cc2ccccc2C(F)(F)F)C(=NCc2cc(OC)c(OC)c(OC)c2)NC1c1ccccc1 (centres undefined)	x	x	x	n	x	x
O=C(Nc1cccs1)NC1CCCC1	n	n	n	n	n	99
COc1ccc(C2c3ccccc3NC3C2C(=O)N(Cc2ccc(OC)cc2OC)[C@H]3Cc2ccccc2)cc1 (some centres undefined)	x	x	x	n	x	x
Cc1cc2nc(-c3ccc(SCc4ccccn4)nc3)[nH]c2cc1C	n	n	n	n	n	98

From PubChem BioAssay
